# Hits are enriched below; roughly 2.3% of the tested compounds scored in any of these assays.
# CHO-K1 Ca ag = counter-screen for M1 agonists: effect in parental CHO-K1 cells. Fluo-8 calcium fluorescence; scaled to maximal ATP response, vehicle zero. activation, % at 3 µM. 360,000 tested, 0.48% active; in the data active = activation above about 15%;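 also: untransfected CHO-K1 host cells lacking M1 receptor as counterscreen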
# CHRM1 antagonist = human CHRM1 antagonism. AID 588852. inhibition, % at 3 µM. CHO-K1 hM1, Fluo-8 calcium fluorescence, ACh EC80 antagonist. 360,000 tested, 1.3% active;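 active = percent inhibition above its own plate's cutoff, namely the mean of that plate's compound wells plus 3 SD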;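 also: peak over basal fluorescence ratio during 140 s after agonist addition; 0% = ACh EC80 plus DMSO and 100% = DMSO alone without agonist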
# Target sequence (P11229 whole entry, looked up): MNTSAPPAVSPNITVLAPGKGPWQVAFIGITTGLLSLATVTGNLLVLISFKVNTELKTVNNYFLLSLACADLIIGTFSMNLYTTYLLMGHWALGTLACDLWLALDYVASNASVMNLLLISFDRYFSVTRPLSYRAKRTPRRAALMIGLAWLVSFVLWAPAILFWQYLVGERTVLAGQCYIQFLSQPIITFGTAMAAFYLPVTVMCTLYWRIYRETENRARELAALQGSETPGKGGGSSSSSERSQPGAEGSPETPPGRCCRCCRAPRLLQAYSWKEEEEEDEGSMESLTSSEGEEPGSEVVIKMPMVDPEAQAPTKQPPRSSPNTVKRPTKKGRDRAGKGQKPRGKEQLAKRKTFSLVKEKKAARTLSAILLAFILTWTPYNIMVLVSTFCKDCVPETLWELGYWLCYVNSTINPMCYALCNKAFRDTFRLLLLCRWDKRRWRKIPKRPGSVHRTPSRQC
# CHRM1 agonist = agonists of human M1 muscarinic receptor; activation, % at 3 µM; 360,000 tested, 0.33% active; CHO-K1 hM1, Fluo-8 calcium fluorescence, agonist mode; 0% DMSO, 100% acetylcholine EC100; P11229;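 active = activation above the run's mean compound activation plus 3 SD, cut at about 16% in these data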;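 also: peak over basal fluorescence ratio within a 140 s kinetic read after compound addition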
# M1 PAM parental = counter-screen for M1 PAMs: effect in parental CHO-K1 cells; ATP EC20, Fluo-8 calcium fluorescence; 0% at ATP EC20, 100% at ATP max; activation, % at 3 µM; 360,000 tested, 0.02% active; AID 602247;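 active = activation above the run cutoff, the mean activation of all test compounds plus 3 SD, cut at about 40% in these data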;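 also: peak over basal fluorescence ratio in a 140 s read after ATP addition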
# M1 PAM = human CHRM1 positive allosteric modulation | 360,000 tested, 0.088% active | AID 588819 | CHO-K1 hM1, Fluo-8 calcium fluorescence, ACh EC20; 0% = ACh EC20, 100% = maximal ACh | P11229 | activation, % at 3 µM; in the data active = activation above about 19%, passing the limit was not always enough
# CHO-K1 Ca antag = M1 antagonist counterscreen hit in parental CHO-K1 cells. ATP-induced calcium, Fluo-8 fluorescence. inhibition, % at 3 µM. 360,000 tested, 0.6% active. AID 602250;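 active = inhibition above a per-plate cutoff, the plate's mean sample inhibition plus 3 SD, cut at about 24% in these data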;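 also: 0% = DMSO plus EC80 ATP and 100% = DMSO alone without ATP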
# Starred values were filed as active, the others as inactive; . = no result shown; ! = a repeat was not active.
SMILES,CHO-K1 Ca ag,CHRM1 antagonist,CHRM1 agonist,M1 PAM parental,M1 PAM,CHO-K1 Ca antag
CCn1ccnc1CNC(=O)c1ccc2oc(C(C)C)nc2c1,1,57*,-6,10,-17,-9
COc1ccc(C(=O)C2CCCN(C/C=C/c3ccccc3OC)C2)c(OC)c1 (stereo not drawn),0,51*,-10,-11,-28,12
CCOC(=O)[C@]12CCCC=C1N(Cc1cccc3ccccc13)C(=O)[C@H](CC(=O)N1CCCCC1)C2,1,.,.,22,.,-18
CCN(CC)c1ccc2nc3ccccc3[n+](CC)c2c1,0,69*,-10,16,-30,-12
Cc1nc2ccccc2n1Cc1ccc(Br)cc1,11,37,0,-17,-11,31*
O=C(OCCN1CCCC1)C1(c2ccccc2)CCCC1,1,99*,-5,21,-23,-1
CC1(C)CC(=O)C=C(c2ccc(-c3ccc(OC(F)(F)F)cc3)cc2)C1=O,2,-7,1,24,7,-14
CCOc1cc(S(=O)(=O)NCc2ccncc2)ccc1Cl,12,23,1,-15,-19,55*
Cc1ccccc1-c1cc2nc(NCc3ccccc3F)n(C)c(=O)c2s1,0,-19,-3,4,15,3
CCN(C(=O)CN1C(=O)NC2(CCC(C)CC2)C1=O)C1CCCCC1 (stereo not drawn),0,-7,-3,6,5,-13
CC1(C(=O)NC(=S)NNC(=O)c2ccncc2)CCCCC1,28*,2,39*,1,-9,5
CSc1ncc(CN2CCN(CC=C(C)C)C(CCO)C2)cn1 (stereo not drawn),0,27*,-10,12,-14,-1
Cc1cc(C)c(C(=O)c2ccc(C(=O)N3CCCCC3)cc2)c(C)c1,28*,-4,36*,14,1,-2
CCOC(=O)C1CCCN(CCc2ccccc2)C1 (stereo not drawn),1,49*,18*,6,-12,-5
CC12CC(O)C3C(CCC4=CC(=O)CCC43C)C1CCC2=CCO (stereo not drawn),2,-10,-1,15,-3,-16
Cc1ccc(S(=O)(=O)Nc2ccc3cn[nH]c3c2)c(C)c1,5,-5,7,0,6,-2
CN(C)c1ccc(/C=C/C(=O)c2ccc(O)cc2)cc1,53*,30,53*,-7,-18,25*
O=C(OCC1CCCN2CCCCC12)c1ccc2c(c1)OCO2 (stereo not drawn),0,29*,-9,4,-19,7
Cc1ccc(S(=O)(=O)N2CC3(O)CN(C(=O)OC(C)C)N(C(=O)OC(C)C)CC3(OC(=O)NC3CCCC3)C2)cc1 (stereo not drawn),4,-4,-1,16,1,-10
CCCCc1c(-c2ccccc2OC)ncn1Cc1cccc(-c2ccccc2)c1,0,.,.,-7,.,9
CC1(Oc2ccc(-n3ccnc3)cc2)CCN(Cc2cccn2-c2nccs2)C1 (stereo not drawn),1,-7,-8,16,-4,-4
COCCNC(=O)C1(C)CCN(C(=O)c2ccc(SC(F)(F)F)cc2)C1 (stereo not drawn),0,5,-4,-10,-2,11
COc1cc(C(C)=O)ccc1OCC(=O)Nc1ccc(C)c(S(=O)(=O)N2CCCCCC2)c1,16*,37*,0,-16,-23,8
COCCNC(=S)N(CCCO)Cc1cc2cc3c(cc2[nH]c1=O)OCCO3,0,16,-2,-20,-7,26*
CCOC(=O)N(C)[C@H]1C[C@H]2c3[nH]c4ccccc4c3CCN2C[C@H]1[C@H](C)O,2,-4,-9,18,7,5
SMILES,CHO-K1 Ca ag,CHRM1 antagonist,CHRM1 agonist,M1 PAM parental,M1 PAM,CHO-K1 Ca antag
CC(C)NC(=O)N1CC(c2ccccc2)C(c2ccc(Cl)cc2)=N1 (stereo not drawn),0,35*,-10,-5,-23,-3
COc1ccc(NS(=O)(=O)c2ccc(C(=O)N(C)Cc3cccs3)cc2)cc1,20*,2,25*,-1,-7,-8
CCn1nc(C)c(CN2CCCC(CO)(Cc3cccc(Cl)c3)C2)c1C (stereo not drawn),2,54*,-6,8,-23,-14
CCc1ccc(OCC(=O)Nc2ccncc2)cc1,17*,22,2,-10,-11,22
CN(C)S(=O)(=O)N1CCC(Oc2cccc(C(=O)NC3CCCCC3)c2)CC1,13,-1,2,7,-3,1
CCCSc1nnc(-c2ccccc2NC(=O)CC)c(=O)[nH]1,0,2,-2,-4,6,0
COc1ccc(NS(=O)(=O)c2cccc(C(=O)NCCCN3CCOCC3)c2)cc1,1,-5,1,21,1,-8
CCOC(=O)CCNC(=O)N1CCC(CCC(=O)NCc2ccc(F)cc2)CC1,0,-4,-4,6,0,-1
COc1ccc(C2=Nn3c(nnc3-c3ccccc3OC)SC2)cc1OCC1CC1,0,-10,-10,25,6,-20
CCOC1=C2[C@@H](CN(S(=O)(=O)c3ccc(C)cc3)[C@H]2c2cccs2)[C@H]2C(=O)N(c3ccccc3)C(=O)[C@H]2C1,0,-12,-3,1,4,9
Cc1ccc(-c2csc(N3CCC(C(N)=O)CC3)n2)cc1,1,-6,0,10,11,3
CCC(C)Sc1cc(-c2nc3ccc(C)cn3c2NCc2ccccc2)ccc1OC (stereo not drawn),3,63*,-6,-17,-29,25*!
COc1ccc([N+](=O)[O-])cc1NC(=O)c1cc(C)c(C)o1,0,-3,-4,-12,12,25*
COc1ccc(C(CCNCc2ccc(OC)c(OC)c2)c2ccc(F)cc2)cc1 (stereo not drawn),18*,9,0,-1,-2,8
O=C(O)c1ccccc1/C=N/NC(=O)C1CCCCC1,0,-27,-1,-22,8,9
CCOC(=O)/C=C1\SCC(=O)N1CC(=O)NC12CC3CC(CC(C3)C1)C2,0,18,-2,-6,-9,24*
CC(C)Oc1ccc(F)cc1-c1cc(C(=O)Nc2ccc(C(C)(C)C)cc2)[nH]n1,0,-7,6,15,10,-8

# Screening results deposited in PubChem by The Scripps Research Institute Molecular Screening Center.
